Experimental data published in PubChem BioAssay (NCI).
About 83,000 compounds went through this panel and 20% of them were active in at least one assay; those are over-represented in the sample as a whole.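 Treatment: one concentration, 48 hours, 96-well format. Scoring: percent growth, with anything below 10 considered active.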 Active and inactive are the calls of the source.

Legend:
Test in all cases: NCI-60 one-dose screen, 48 h (100 = growth as untreated, 0 = no growth, -100 = all killed)
DU-145 prostate = details: 10 µM unless noted
MALME-3M melanoma = details: 10 µM unless noted
MDA-MB-231 breast = details: 10 µM unless noted
RXF 393 renal = details: 10 µM unless noted
SF-268 CNS = details: 10 µM unless noted
SF-295 CNS = details: 10 µM unless noted
SF-539 CNS = details: 10 µM unless noted
UACC-257 melanoma = details: 10 µM
M14 melanoma = details: 10 µM unless noted
HCT-15 colon = details: 10 µM unless noted
HT29 colon = details: 10 µM unless noted
SNB-75 CNS = details: 10 µM unless noted
SNB-19 CNS = details: 10 µM unless noted
U251 CNS = details: 10 µM unless noted
PC-3 prostate = details: 10 µM unless noted
LOX IMVI melanoma = details: 10 µM unless noted
SK-MEL-5 melanoma = details: 10 µM unless noted
UACC-62 melanoma = details: 10 µM unless noted
SK-MEL-28 melanoma = details: 10 µM unless noted

Measured: growth

C=C1C(=O)O[C@@H]2C[C@@H](C)/C=C\C(=O)[C@](C)(OC(C)=O)C[C@H](OC(=O)/C(C)=C\C)[C@@H]12
active: DU-145 prostate 3.77% | MALME-3M melanoma -36.4% | MDA-MB-231 breast -71.8% | RXF 393 renal -88.1% | SF-268 CNS -1.46% | SF-539 CNS -57.5% | UACC-257 melanoma -76.1% | M14 melanoma -37.1% | HCT-15 colon -26% | HT29 colon -48.6% | U251 CNS 2.55% | PC-3 prostate 1.27% | LOX IMVI melanoma -75.1%
inactive: SF-295 CNS 70.6% | SNB-75 CNS 38.2% | SNB-19 CNS 60.1%

C=CCn1c(SCC(=O)Nc2cccc(C(=O)/C=C/c3cccc([N+](=O)[O-])c3)c2)nc2ccccc2c1=O
inactive: DU-145 prostate 94.1% | MALME-3M melanoma 90.1% | MDA-MB-231 breast 90.1% | RXF 393 renal 84.6% | SF-268 CNS 92.5% | SF-295 CNS 93.5% | SF-539 CNS 96.7% | UACC-257 melanoma 99.3% | M14 melanoma 84.2% | HCT-15 colon 79.3% | HT29 colon 94.9% | SNB-75 CNS 85.5% | SNB-19 CNS 90.2% | U251 CNS 87.9% | PC-3 prostate 87.4% | SK-MEL-5 melanoma 98.6% | UACC-62 melanoma 77.2% | LOX IMVI melanoma 72.8%

C/C(=C(/c1ccc(O)cc1)c1ccc(OCCN2CCCCCC2)cc1)c1ccccc1
active: MALME-3M melanoma 2.85% | UACC-257 melanoma -27% | M14 melanoma -3.91% | HT29 colon -8.88% | LOX IMVI melanoma 5.39%
inactive: DU-145 prostate 74.3% | MDA-MB-231 breast 43.1% | RXF 393 renal 26% | SF-268 CNS 71.3% | SF-295 CNS 44% | SF-539 CNS 10.7% | SNB-75 CNS 71.2% | SNB-19 CNS 64.3% | U251 CNS 41.2% | PC-3 prostate 44.1% | SK-MEL-5 melanoma 58.4% | UACC-62 melanoma 56.9% | SK-MEL-28 melanoma 21%

Cc1cc(=O)n2nc(-c3c[nH]c4ccccc34)sc2n1
inactive: DU-145 prostate 107% | MALME-3M melanoma 85% | MDA-MB-231 breast 90.6% | RXF 393 renal 105% | SF-268 CNS 102% | SF-295 CNS 103% | SF-539 CNS 92.7% | M14 melanoma 107% | HCT-15 colon 93.5% | HT29 colon 107% | SNB-75 CNS 99.8% | SNB-19 CNS 97.3% | U251 CNS 94.2% | PC-3 prostate 98.3% | SK-MEL-5 melanoma 98.5% | UACC-62 melanoma 92% | LOX IMVI melanoma 95.7% | SK-MEL-28 melanoma 96.5%

COc1ccc2c(C3=C(c4c[nH]c5ccccc45)C(=O)N(O)C3=O)coc2c1
inactive: DU-145 prostate 103% | MALME-3M melanoma 94.8% | MDA-MB-231 breast 78.3% | RXF 393 renal 105% | SF-268 CNS 101% | SF-295 CNS 103% | SF-539 CNS 93.3% | M14 melanoma 94.4% | HCT-15 colon 92.2% | HT29 colon 95.4% | SNB-75 CNS 105% | SNB-19 CNS 95.1% | U251 CNS 98% | PC-3 prostate 81.2% | SK-MEL-5 melanoma 94.5% | UACC-62 melanoma 80.4% | LOX IMVI melanoma 52.2% | SK-MEL-28 melanoma 110%

O=c1cc(-c2ccccc2)nc2sc(-c3c[nH]c4ccc(Br)cc34)nn12
inactive: DU-145 prostate 103% | MALME-3M melanoma 104% | MDA-MB-231 breast 89.8% | RXF 393 renal 104% | SF-268 CNS 102% | SF-295 CNS 99.8% | SF-539 CNS 96.3% | M14 melanoma 105% | HCT-15 colon 91.6% | HT29 colon 102% | SNB-75 CNS 108% | SNB-19 CNS 88.4% | U251 CNS 100% | PC-3 prostate 85.4% | SK-MEL-5 melanoma 98.9% | UACC-62 melanoma 87.4% | LOX IMVI melanoma 102% | SK-MEL-28 melanoma 93.9%

C=CCn1c(SCC(=O)Nc2cccc(C(=O)/C=C/c3ccc(OC)c(OC)c3)c2)nc2ccccc2c1=O
inactive: DU-145 prostate 95.2% | MALME-3M melanoma 84.7% | MDA-MB-231 breast 89.7% | RXF 393 renal 87.9% | SF-268 CNS 89.1% | SF-295 CNS 104% | SF-539 CNS 90.3% | UACC-257 melanoma 108% | M14 melanoma 114% | HT29 colon 95% | SNB-75 CNS 83.7% | SNB-19 CNS 77.2% | U251 CNS 76.6% | PC-3 prostate 79.7% | SK-MEL-5 melanoma 97.6% | UACC-62 melanoma 74.9% | LOX IMVI melanoma 79.5% | SK-MEL-28 melanoma 102%

COc1cc2c3c(n(CCCNC4CCCCC4)c(=O)c2cc1OC)-c1cc2c(cc1C3=O)OCO2
inactive: RXF 393 renal 76.6% | SF-268 CNS 70.1% | SF-295 CNS 66.1% | UACC-257 melanoma 96.9% | M14 melanoma 33% | SNB-75 CNS 80.6% | SK-MEL-5 melanoma 97.2% | UACC-62 melanoma 81% | SK-MEL-28 melanoma 97%
active: DU-145 prostate -68.4% | MALME-3M melanoma -46.9% | MDA-MB-231 breast -78.1% | SF-539 CNS -85.5% | HCT-15 colon -68.7% | HT29 colon -69.2% | SNB-19 CNS 2.72% | U251 CNS -91.1% | LOX IMVI melanoma -76.7%

COc1cc2c3c(n(CCCNC4CCC4)c(=O)c2cc1OC)-c1cc2c(cc1C3=O)OCO2
active: DU-145 prostate -73.5% | MALME-3M melanoma -46.2% | MDA-MB-231 breast -65.1% | RXF 393 renal -74% | SF-539 CNS -83.5% | M14 melanoma -78% | HCT-15 colon -53% | HT29 colon -64.1% | SNB-75 CNS -67% | SNB-19 CNS -25.2% | U251 CNS -88.9% | PC-3 prostate -78.7% | LOX IMVI melanoma -72.8%
inactive: SF-268 CNS 45.6% | SF-295 CNS 20.4% | SK-MEL-5 melanoma 76.8% | UACC-62 melanoma 59.1% | SK-MEL-28 melanoma 86.7%

C/C(=C(/c1ccc(O)cc1)c1ccc(OCCN2CCCC2)cc1)c1ccc(Cl)cc1
active: MALME-3M melanoma -39.9% | RXF 393 renal 3.89% | SF-539 CNS 0.146% | UACC-257 melanoma -77.6% | M14 melanoma -64.7% | HT29 colon -52.3% | UACC-62 melanoma -17.7% | LOX IMVI melanoma -19.2%
inactive: DU-145 prostate 65.1% | MDA-MB-231 breast 40.9% | SF-268 CNS 60.9% | SF-295 CNS 67.8% | SNB-75 CNS 62.5% | SNB-19 CNS 49.1% | U251 CNS 20.3% | PC-3 prostate 46.9% | SK-MEL-5 melanoma 54.3%

O=c1cc(-c2ccccc2)nc2sc(-c3c[nH]c4ccc(F)cc34)nn12
active: SNB-75 CNS -37.9%
inactive: DU-145 prostate 63.3% | MALME-3M melanoma 21.9% | MDA-MB-231 breast 51.8% | RXF 393 renal 40.5% | SF-268 CNS 82.9% | SF-295 CNS 82.9% | SF-539 CNS 68% | M14 melanoma 63.5% | HCT-15 colon 67.8% | HT29 colon 73.2% | SNB-19 CNS 77.5% | U251 CNS 57.9% | PC-3 prostate 64.9% | SK-MEL-5 melanoma 69.8% | UACC-62 melanoma 68.1% | LOX IMVI melanoma 72% | SK-MEL-28 melanoma 67.7%

Cn1cc(-c2nn3cc(-c4cccnc4)nc3s2)c2cc(F)ccc21
inactive: DU-145 prostate 98.1% | MALME-3M melanoma 70.3% | MDA-MB-231 breast 67% | RXF 393 renal 103% | SF-268 CNS 112% | SF-295 CNS 92.5% | SF-539 CNS 80.3% | M14 melanoma 84.8% | HCT-15 colon 60% | HT29 colon 67.1% | SNB-75 CNS 86.9% | SNB-19 CNS 84.7% | U251 CNS 96.8% | PC-3 prostate 79.4% | SK-MEL-5 melanoma 94.3% | UACC-62 melanoma 62.2% | LOX IMVI melanoma 85.7% | SK-MEL-28 melanoma 81.7%

O=C1c2c(c3c4ccc(Br)cc4oc3c3[nH]c4ccccc4c23)C(=O)N1CCO
active: LOX IMVI melanoma 7.54%
inactive: DU-145 prostate 35% | MALME-3M melanoma 65.4% | MDA-MB-231 breast 65.1% | RXF 393 renal 57.1% | SF-268 CNS 49.2% | SF-295 CNS 20.8% | SF-539 CNS 17.1% | M14 melanoma 29.8% | HCT-15 colon 53% | HT29 colon 58.3% | SNB-75 CNS 88.7% | SNB-19 CNS 32.8% | U251 CNS 23.5% | SK-MEL-5 melanoma 17.3% | UACC-62 melanoma 23.5% | SK-MEL-28 melanoma 70.2%

COCCOc1ccc(-c2csc(NC(C)=O)n2)cc1NS(=O)(=O)c1cccc2c(N(C)C)cccc12
inactive: DU-145 prostate 98.3% | MALME-3M melanoma 83.9% | MDA-MB-231 breast 80.2% | RXF 393 renal 91.7% | SF-268 CNS 96.2% | SF-295 CNS 95.9% | SF-539 CNS 90.9% | M14 melanoma 94% | HCT-15 colon 94.5% | HT29 colon 89.3% | SNB-75 CNS 94.2% | SNB-19 CNS 71% | U251 CNS 99.5% | PC-3 prostate 68.5% | SK-MEL-5 melanoma 78.8% | UACC-62 melanoma 60.8% | LOX IMVI melanoma 98.4% | SK-MEL-28 melanoma 83.1%

CCOC(=O)CC(=O)CSC1=NC2C(NN1)N(C)C(=O)N2C (configuration not stated)
inactive: DU-145 prostate 90.2% | MALME-3M melanoma 61.6% | MDA-MB-231 breast 75.3% | RXF 393 renal 105% | SF-268 CNS 99.4% | SF-295 CNS 102% | SF-539 CNS 91.5% | M14 melanoma 81.3% | HCT-15 colon 63% | HT29 colon 62.9% | SNB-75 CNS 99% | SNB-19 CNS 97.4% | U251 CNS 98.6% | PC-3 prostate 89.4% | SK-MEL-5 melanoma 99.6% | UACC-62 melanoma 89.4% | LOX IMVI melanoma 92.9% | SK-MEL-28 melanoma 89.3%

COc1cc2c3c(n(CCCNCC4CC4)c(=O)c2cc1OC)-c1cc2c(cc1C3=O)OCO2
inactive: MALME-3M melanoma 71.1% | RXF 393 renal 43.9% | SF-268 CNS 45.6% | SF-295 CNS 22.3% | M14 melanoma 31.9% | SNB-75 CNS 66.8% | SNB-19 CNS 42.3% | PC-3 prostate 40% | SK-MEL-5 melanoma 53.2% | UACC-62 melanoma 45.7% | SK-MEL-28 melanoma 89.7%
active: DU-145 prostate -52.9% | MDA-MB-231 breast -73.6% | SF-539 CNS -88% | HCT-15 colon -72.2% | HT29 colon -70.6% | U251 CNS -95.7% | LOX IMVI melanoma -77.7%

Cn1cc(-c2nn3c(=O)cc(-c4ccccc4)nc3s2)c2cc(F)ccc21
inactive: DU-145 prostate 66.6% | MALME-3M melanoma 22.7% | MDA-MB-231 breast 58.3% | RXF 393 renal 45.9% | SF-268 CNS 78.4% | SF-295 CNS 34.7% | SF-539 CNS 49.9% | M14 melanoma 46.6% | HCT-15 colon 29.6% | HT29 colon 33.3% | SNB-75 CNS 30.9% | SNB-19 CNS 65.6% | U251 CNS 48.5% | PC-3 prostate 34.8% | SK-MEL-5 melanoma 43.8% | UACC-62 melanoma 33.9% | LOX IMVI melanoma 59.3% | SK-MEL-28 melanoma 45.2%
